# Reference: PubChem BioAssay (NCATS)
# Several values for one entry are separate records, joined by “and”; a condition that tells them apart may be missing. Equal values may be shown once. Results filed as inconclusive are left out. Entries that show only a call come without a potency. For some assays here: Potency and affinity values are given separately. Activity calls are given as the source filed them.
# Key:
# [1] = qHTS assay for small molecule agonists of the antioxidant response element (ARE) signaling pathway measured by Nrf2-dependant transcriptional activity - cell viability counter screen (AID 720653; active = well fitted curve in the direction sought with a large enough effect in the repeat runs; an effect the other way counts as inactive or inconclusive); details: ARE-bla HepG2 viability, CellTiter-Glo ATP luminescence, 16 h; max response: stronger effect = lower value
# Method in brief: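 Cytotoxicity counter screen: intracellular ATP quantified by CellTiter-Glo luminescence in the same ARE-bla HepG2 plates, after 16 h compound exposure and a 2 h beta-lactamase substrate step.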
# [2] = qHTS Assay for Identifying Gametocytocidal Compounds (AID 743244); also: potency is read from the fitted curve at half-maximal effect;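 as to max response: actives lower the fluorescent signal which means gametocytes are killed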; details: P. falciparum 3D7 stage III-V gametocytes, alamarBlue, 72 h; max response: stronger effect = lower value
# Method in brief: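 A resazurin-based viability read-out was applied to mature P. falciparum gametocytes: 72 h compound treatment, then 24 h dye incubation, with falling fluorescence signalling gametocytocidal effect.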
# [3] = qHTS assay for cell viability of HEK293 cells (AID 743288); details: ATP luminescence (CellTiter-Glo), 18 h; max response: stronger effect = lower value; also: nearly all actives have a fitted effect of over 50% in size
# Method in brief: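 The Tox21 protocol used parental HEK293 cells treated for 18 h at 37 C with compounds delivered by pintool; ATP-coupled luminescence after 30 min at room temperature gave viability.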
# [4] = qHTS assay for cell viability of the p53RE-bla HCT-116 cell line (AID 743292); also: nearly all actives have a fitted effect of over 55% in size
# Method in brief: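 Compound-exposed HCT-116 (p53RE-bla) cells, 4,000 per well, were kept 16 h at 37 C following a 5 h preincubation. Cell number was estimated from total ATP by CellTiter-Glo luminescence read after 30 min at room temperature.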
# [5] = molecular target: T1, Hexokinase-4 (Homo sapiens) + Glucokinase regulatory protein (Homo sapiens) (UniProt P35557+Q14397); assay: qHTS assay for inhibitors of recombinant human GCK-GKRP interaction: Diaphorase-coupled assay (AID 743205)
# T1 sequence (P35557 whole entry, looked up): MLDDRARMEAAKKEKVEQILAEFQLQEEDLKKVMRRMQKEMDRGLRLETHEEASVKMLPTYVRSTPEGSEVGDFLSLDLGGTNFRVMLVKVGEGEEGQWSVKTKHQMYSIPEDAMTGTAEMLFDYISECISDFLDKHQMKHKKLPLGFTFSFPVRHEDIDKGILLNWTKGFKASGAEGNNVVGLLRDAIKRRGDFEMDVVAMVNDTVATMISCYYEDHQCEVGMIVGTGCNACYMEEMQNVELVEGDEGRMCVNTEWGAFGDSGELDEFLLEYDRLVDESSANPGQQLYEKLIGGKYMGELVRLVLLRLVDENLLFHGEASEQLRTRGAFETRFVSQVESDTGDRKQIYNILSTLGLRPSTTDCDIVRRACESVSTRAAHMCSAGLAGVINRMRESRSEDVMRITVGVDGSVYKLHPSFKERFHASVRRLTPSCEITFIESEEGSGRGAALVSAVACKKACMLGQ
# T1 sequence (Q14397 whole entry, looked up): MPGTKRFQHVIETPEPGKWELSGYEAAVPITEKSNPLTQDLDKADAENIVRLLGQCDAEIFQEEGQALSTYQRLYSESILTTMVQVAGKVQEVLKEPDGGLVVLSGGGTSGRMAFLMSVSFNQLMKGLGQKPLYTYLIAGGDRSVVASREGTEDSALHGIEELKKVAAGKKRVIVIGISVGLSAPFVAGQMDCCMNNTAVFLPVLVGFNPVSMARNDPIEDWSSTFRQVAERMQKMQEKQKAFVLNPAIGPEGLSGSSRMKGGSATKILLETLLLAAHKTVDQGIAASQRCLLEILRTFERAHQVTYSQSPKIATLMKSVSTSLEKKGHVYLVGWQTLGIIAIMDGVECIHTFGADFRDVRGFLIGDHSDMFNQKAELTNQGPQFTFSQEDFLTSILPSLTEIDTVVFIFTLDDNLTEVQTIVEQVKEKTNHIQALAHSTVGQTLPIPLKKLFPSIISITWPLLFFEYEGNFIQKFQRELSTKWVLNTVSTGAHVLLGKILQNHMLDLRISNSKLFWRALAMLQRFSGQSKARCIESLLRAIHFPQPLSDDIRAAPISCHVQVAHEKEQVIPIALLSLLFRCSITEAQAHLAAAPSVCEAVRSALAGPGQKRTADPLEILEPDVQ
# Method in brief: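 Inhibitors of the GCK–GKRP complex relieve GKRP suppression of GCK, detected through a G6PDH–diaphorase cascade reducing resazurin. Human GST-GCK and FLAG-GKRP are used at 10 nM with 5 mM glucose and 0.4 mM ATP.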
# [6] = molecular target: T1, Hexokinase-4 (Homo sapiens) + Glucokinase regulatory protein (Homo sapiens); assay: qHTS assay for inhibitors of recombinant human GCK-GKRP interaction: ADP-Glo assay (AID 743206)
# Method in brief: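 GST-GCK and FLAG-GKRP (15 nM each in the dispensed mix, with 2 uM S6P) react with 0.4 mM ATP and 5 mM glucose (final) in Hepes pH 7.6 for 60 min at room temperature. ADP is measured by ADP-Glo luminescence.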
# [7] = molecular target: T1, Hexokinase-4 (Homo sapiens) + Glucokinase regulatory protein (Homo sapiens); assay: qHTS assay for inhibitors of recombinant human GCK-GKRP interaction: HTRF assay (AID 743207)
# Method in brief: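 Steps: dispense GCK–GKRP complex (5 nM each, GST- and FLAG-tagged) with 2 uM S6P; pin in compounds; add XL665/Eu-cryptate-labelled antibodies; incubate 60 min at room temperature; read time-resolved FRET at 665 and 615 nm.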
# [8] = Ebola virus entry assay, green channel fluorescence
# [9] = Ebola virus entry assay, reporter ratio channel; Channel type: primary
# [10] = Ebola virus entry assay, blue channel (ratio component)
# [11] = qHTS profiling of the MIPE4 collection as inhibitors of Plasmodium falciparum (3D7) proliferation (AID 743344; call rule not given here); details: P. falciparum 3D7 in erythrocytes, SYBR Green DNA fluorescence, 72 h; at 28.5 µM (top of the series)
# Method in brief: (§1)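 Erythrocytes infected with P. falciparum (0.3% parasitemia, 2.5% hematocrit) incubated with compounds 72 h at 37 C, 5% CO2. Lysis with saponin/Triton buffer containing SYBR Green I, overnight at room temperature in the dark; DNA fluorescence (485/535 nm) normalised to 0.29 uM artemisinin and DMSO.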
# [12] = qHTS profiling of the MIPE4 collection as inhibitors of Plasmodium falciparum (DD2) proliferation (AID 743345; call rule not given here); details: P. falciparum Dd2 in erythrocytes, SYBR Green DNA, 72 h; at 28.5 µM (top of the series) unless noted
# Method in brief: as §1
# [13] = qHTS profiling of the MIPE4 collection as inhibitors of Plasmodium falciparum (DD2) proliferation (Rep 2) (AID 743346; call rule not given here); details: P. falciparum Dd2 in erythrocytes, SYBR Green DNA, 72 h; at 28.5 µM (top of the series)
# Method in brief: as §1
# [14] = qHTS profiling of the MIPE4 collection as inhibitors of Plasmodium falciparum (HB3) proliferation (AID 743347; call rule not given here); details: P. falciparum HB3 in erythrocytes, SYBR Green DNA, 72 h; at 28.5 µM (top of the series)
# Method in brief: as §1
smiles,measurement,setting,value
CCCCCCCCc1ccc(O)cc1,max response,[1],-0.124% (inactive) and 0.446% (inactive)
same,max response,[2],-6.88% (inactive)
same,max response,[3],-15.8% (inactive) and -26% (inactive)
same,Potency,[4],inactive
CNCCc1c[nH]c2ccc(O)cc12,outcome,[5],inactive
same,outcome,[6],inactive
same,outcome,[7],inactive
COCCOCCO,max response,[1],-0.036% (inactive) and -2.85% (inactive)
same,max response,[2],-9.77% (inactive)
same,max response,[3],-8% (inactive) and -15.7% (inactive)
same,Potency,[4],inactive
same,outcome,[8],inactive
same,outcome,[9],inactive
same,outcome,[10],inactive
CC(=O)Nc1ccc(O)cc1,outcome,[9],inactive
same,outcome,[10],inactive
COc1cc(C(O)CN)ccc1O (stereo not given),outcome,[5],inactive
same,outcome,[6],inactive
same,outcome,[7],inactive
same,max response,[2],2.34% (inactive)
c1ccc(CCCN2CCN(CCOC(c3ccccc3)c3ccccc3)CC2)cc1,outcome,[5],inactive
same,outcome,[6],inactive
same,outcome,[7],inactive
same,"parasite growth, % of DMSO control",[11],9.93%
same,"parasite growth remaining, % of DMSO control (lower = more inhibition)",[12],25.6%
same,"parasite growth, % of control (lower = inhibition)",[13],18.7%
same,"growth, % of control",[14],19.2%
Cc1nc2cnc3ccc(C#Cc4cccnc4)cc3c2n1-c1ccc(C(C)(C)C#N)cc1,Potency,[2],5.9 µM (active)
Cc1c(C(=O)c2cccc3ccccc23)c2cccc3c2n1[C@H](CN1CCOCC1)CO3,outcome,[5],inactive
same,outcome,[6],inactive
same,"parasite growth, % of DMSO control",[11],15.4%
same,"parasite growth remaining, % of DMSO control (lower = more inhibition)",[12],47.9%
same,"parasite growth, % of control (lower = inhibition)",[13],48.7%
same,"growth, % of control",[14],13.4%
C[C@]12N[C@H](Cc3ccccc31)c1ccccc12,outcome,[5],inactive
same,outcome,[6],inactive
same,outcome,[7],inactive
same,max response,[2],-6.68% (inactive) and -2.83% (inactive) and -7.09% (inactive)
O=C1CCCN1CC#CCN1CCCC1,outcome,[5],inactive
same,outcome,[6],inactive
same,outcome,[7],inactive
same,max response,[2],30.9% (inactive)
CC[C@@]1(O)C(=O)OCc2c1cc1n(c2=O)Cc2cc3ccccc3nc2-1,outcome,[5],inactive
same,outcome,[6],inactive
same,outcome,[7],inactive
same,max response,[2],-1.6% (inactive)
same,"parasite growth, % of DMSO control",[11],15.1%
same,"parasite growth remaining, % of DMSO control (lower = more inhibition)",[12],12.9%
same,"parasite growth, % of control (lower = inhibition)",[13],19.3%
same,"growth, % of control",[14],5.89%
